From PubChem BioAssay (NCI)
Compounds without any hit were thinned out: in the full panel of roughly 83,000, 20% have a hit.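 Results are percent growth after 48 hours of single-concentration exposure. 100 means growth as in untreated cells, lower positive values show inhibition; negative values down to -100 show cell death.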 Unmarked numbers belong to inactive results. Activity calls are given as the source filed them. How the source made its calls: active means growth percent below 10; inactive means the rest.

system: HCT-116 colon; test: NCI-60 one-dose screen, 48 h (100 = growth as untreated, 0 = no growth, -100 = all killed); conditions: 10 µM unless noted

SMILES	growth
CCCCNc1ccc2c3c(cccc13)C(=O)N(c1cccc(-c3nn(-c4ccccc4)cc3-c3nc4ccccc4s3)c1)C2=O	98.9%
COc1ccc(-c2cc(-c3cc(OC)c(OC)c(OC)c3)[nH]c(=O)c2C#N)cc1	34.7%
COc1cc(C2CC(c3ccc(Cl)cc3)=Nc3c(N)nc(N)nc3N2)ccc1Oc1nc(Nc2ccc(F)cc2)nc(N(C)C)n1 (stereo not drawn)	-5.37% (active)
O=C(O)CC1S/C(=N/N=C/c2nc3ccccc3s2)NC1=O (stereo not drawn)	71.1%
Cc1ccc(S(=O)(=O)N(CCn2ccnc2[N+](=O)[O-])CCn2ccnc2[N+](=O)[O-])cc1	102%
N#CCc1nnc(NC(=O)c2ccc(-n3c(=O)[nH]c4ccccc4c3=O)cc2)s1	103%
O=C(N/N=C/c1ccc(Br)o1)c1[nH]c2ccc(Br)cc2c1-c1ccccc1	-13.3% (active)
COc1ccc(N=Nc2c(N)nn3c(-c4ccc([N+](=O)[O-])cc4)ccnc23)cc1	97.9%
Cn1cc(-c2cc(N)n3nc(-c4c[nH]c5ccc(Cl)cc45)cc3n2)c2cc(Br)cnc21	-74.3% (active)
CN1C(=O)C2(C(C#N)=C(c3ccc(Cl)cc3)Nc3c2c(-c2ccccc2)nn3-c2ccccc2)c2ccccc21 (stereo not drawn)	73.8%
Cc1nn(-c2ccccc2)c2nc(C)n(C(=O)N/N=C/c3ccccc3)c(=O)c12	102%
CN1CCN(CCS(=O)(=O)Nc2cc(-c3ccc4ncnc(Nc5ccc(F)c(Cl)c5)c4c3)cnc2Cl)CC1	27.8%
COc1cc(C2CC(c3ccc(C(F)(F)F)cc3)=Nc3c(N)nc(N)nc3N2)ccc1Oc1nc(Nc2ccc(F)cc2)nc(N(C)C)n1 (stereo not drawn)	-16.4% (active)
COc1ccc2[nH]c(=O)c(CSc3ccccc3Nc3nccc(-c4ccc5c(c4)OCO5)n3)cc2c1	70%
Cc1cc(=O)oc2cc(OCC(O)CNN3C(=O)c4cccc5c(N6CCN(C)CC6)ccc(c45)C3=O)ccc12 (stereo not drawn)	93.5%
CC[C@]12C=CCN3CC[C@]4(C(=C(C(=O)OC)C1)Nc1cc(OC)c([C@@H]5[C@H]6O[C@H]6[C@@]6(CC)CC(C(=O)OC)=C7Nc8cc(OC)ccc8[C@@]78CCN5[C@@H]68)cc14)[C@@H]32	20.5%
C#CCCCNCCNc1ccnc2cc(Cl)ccc12	49.5%
CCOC(=O)/C(F)=C/C1CC1C(c1ccccc1)c1ccccc1 (stereo not drawn)	62%
S=C(NCCc1ccccc1)Nc1ccc(OCc2nc3ccc(Cl)cc3[nH]2)cc1	18.9%

SMILES	growth
Cc1ccc(C(=O)C[n+]2cccc3c4ccccc4ccc32)cc1	11.8%
CCCn1c(NC(=O)c2cccc(C(N)=O)c2)nc2cc(CN3CCCCC3)ccc21	5.91% (active)
CCC(=O)c1c2c(c3ccc4c5ccccc5ccc4n13)C(=O)c1ccccc1C2=O	92.6%
O=C1/C(=C/c2cnc(-c3ccccc3)s2)SC(=S)N1Cc1ccc2c(c1)OCO2	69.4%
O=c1[nH]c2ccccc2cc1COc1ccc(Nc2nccc(-c3ccc(Cl)cc3)n2)cc1	96.4%
O=C(/C=C1\C(=O)N(Cc2ccccc2)c2ccccc21)c1cc2ccccc2oc1=O	82.9%
COc1ccc(NC(=O)Cn2c(/C=C/c3cccc(Br)c3)nc3ccccc3c2=O)cc1	26.2%
O=c1ccc(Cn2c(C(F)(F)F)cc3c(Cl)ncnc32)c[nH]1	19.5%
CCCCC[C@@H]1C/C=C(\C)[C@@H](O)C(C)(C)C(=O)[C@@H](C)/C=C(\C)[C@@H]2C[C@H](O)C[C@](O)(CC(=O)O1)O2	43%
COc1cc(NC(=O)CSc2nnc(-c3ccc(-c4nc5ccc(Cl)cc5[nH]4)cc3)o2)cc(OC)c1OC	33.2%
Cc1ccc(C2CC(c3ccc(S(=O)(=O)NCCNc4nc(N(C)C)nc(N5CCOCC5)n4)cc3)=Nc3c(N)nc(N)nc3N2)cc1 (stereo not drawn)	38.7%
CCCCNC(=S)Nc1ccc(OCc2nc3ccc(Cl)cc3[nH]2)cc1	11.2%
Nc1nn2c(-c3cc4cc(Br)ccc4oc3=O)ccnc2c1N=Nc1ccc(S(N)(=O)=O)cc1	56%
OCCn1cc(-c2nc3ccc4[nH]ncc4c3c3c2CCCC3)cn1	24%
CN(C)CCCc1ccc(Nc2cnn(C)c(=O)c2Cl)cc1	95.5%
Nc1cc2ccccc2c(=O)n1NC(=O)c1ccccc1	96.5%
Cn1cc(-c2cc(N)n3nc(-c4c[nH]c5ccccc45)cc3n2)c2cc(Cl)ccc21	-73.4% (active)
O=C(NC(=S)N1CCN(c2ncnc3c2cnn3-c2ccccc2)CC1)c1ccc(Br)cc1	60.3%
O=C(N/N=C/c1ccc(B(O)O)s1)c1[nH]c2ccc(Br)cc2c1-c1ccccc1	-62.9% (active)
